# TIM10 inh: growth inhibitors of TIM10 yeast strain | S. cerevisiae TIM10 strain growth, BacTiter-Glo luminescence, 24 h | inhibition, % at 10 µM | 330,000 tested, 1.4% active | AID 463195;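 active means inhibition of 40% or more at the single tested concentration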;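 further: wild-type TIM10 isogenic control strain grown at permissive 25 °C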
# NALP3 yeast inh: blocks the NALP3 inflammasome reconstituted in yeast; Yeast reconstituted NLRP3/ASC/caspase-1, beta-gal luminescence, 24 h; inhibition, % at 10 µM; 330,000 tested, 0.39% active; AID 2825;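 active means inhibition of 50% or more; inactive means inhibition below 50%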;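 further: plate controls were induced DMSO wells for no effect and uninduced yeast grown without galactose for full effect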
# NALP1 inh: inhibitors of NALP1 inflammasome in yeast; S. cerevisiae NALP1/ASC/caspase-1 growth, X-gal OD620, 72 h; inhibition, % at 10 µM; 280,000 tested, 0.61% active; in the data active means inhibition mostly above about 24%, no sharp cut-off; inactive means mostly below about 32%
# tim23-1 inh: inhibits growth of tim23-1 mutant yeast | S. cerevisiae tim23-1 growth, BacTiter-Glo luminescence, 24 h | inhibition, % at 20 µM | 330,000 tested, 1.3% active | AID 463212;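 active means growth inhibition of the mutant yeast at or above 50%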;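 further: temperature-sensitive mutant grown at 25 °C; plate controls were DMSO-treated mutant yeast for no effect and medium wells lacking yeast for full effect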
# tim10-1 inh: tim10-1 yeast growth inhibition; S. cerevisiae tim10-1 ts strain growth, BacTiter-Glo, 24 h; inhibition, % at 20 µM; 330,000 tested, 2.2% active; AID 463190;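 active means inhibition of at least 40%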;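 further: mutant grown at 25 °C; 0% = DMSO wells with yeast and 100% = wells holding no yeast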
# * = called active by the depositor; . = no result given. Most compounds without a hit are left out; they make up all but 4.1% or so of the library.
SMILES,TIM10 inh,NALP3 yeast inh,NALP1 inh,tim23-1 inh,tim10-1 inh
Cc1onc(-c2ccccc2Cl)c1C(=O)N1C=CC(C(F)(F)Cl)=NCC1,3,33,-7,22,14
Cc1cc(OCC(O)CN2CCc3ccccc3C2)ccc1Cl (stereo not given),13,23,-11,7,0
COc1cccc(C2c3c(C)nn(-c4ccc([N+](=O)[O-])cc4)c3N=C3C(=O)Nc4ccccc4N32)c1 (stereo not given),18,17,30*,2,-21
CC1=CC(C)(C)N(C(=O)CCl)c2cc(C)ccc21,9,25,-3,9,8
O=C(O)c1cc(-c2ccc(/C=C3\NC(=O)N(c4ccccc4)C3=O)o2)ccc1Cl,10,7,30*,19,-13
CC1(C)Cc2nc3sc4c(NCCO)ncnc4c3cc2CS1,6,6,31*,6,2
O=C(c1cccnc1)C1CCCN(Cc2nc(Cc3ccccc3)no2)C1 (stereo not given),9,4,0,21,20
O=C(OCc1ccccc1)/C(=C/c1ccc(Cl)cc1)NC(=O)c1ccccc1Cl,-20,18,10,-8,-12
O=[N+]([O-])c1ccc(N=Nc2c(Cl)cc(O)cc2Cl)cc1,.,.,99*,.,.
CCN(CC)C(=S)NC(=O)c1ccc(Cl)cc1Cl,2,15,4,38,21
Cc1ccc(OCCC(=O)N2CCN(c3ccc(O)cc3)CC2)cc1,13,24,38*,21,-36
O=C(CN1CCSC1=NCc1ccccc1)c1ccc(Cl)c(Cl)c1,8,32,46*,14,0
Oc1ccccc1N=Cc1sc2ccccc2c1Cl,0,29,54*,11,-17
Nc1c2c(nc3ccc(Br)cc13)N(Cc1ccccc1)CC2,25,16,56*,24,22
O=C(N[C@H](C(=O)O)c1ccccc1)C1CCC(Cn2nnc3ccccc3c2=O)CC1 (stereo not given in full),3,-4,6,-13,3
O=C(/C=C/Nc1ccccc1F)c1cccs1,29,25,57*,32,11
O=C(Nc1cc(Cl)ccc1N1CCOCC1)c1ccc(Br)o1,15,9,1,10,18
COc1ccccc1N1CCN(CCCCOc2cccc3ccccc23)CC1,8,36,54*,10,2
CCCCCC1CCC(C(=O)O)CC1 (stereo not given),11,35,27*,12,24
O=C1c2ccccc2C(=O)N1CCCCN(C(=O)c1cc([N+](=O)[O-])ccc1Cl)c1ccc(Cl)cc1,20,9,27,18,20
COc1ccc(-c2cc(C(=O)N/N=C/c3sccc3C)c3ccccc3n2)c(OC)c1,24,15,41*,35,33
CCCc1cc(C(=O)Cc2ccc(F)cc2)c(O)cc1O,26,17,11,37,29
C(=N\N=C\c1ccccc1)/c1ccccc1,-12,12,36*,-1,2
COc1ccc(/C=C2\SC(=O)N(CCNC(=O)Cc3coc4cc(OC)ccc34)C2=O)cc1,-5,-13,21,1,19
CN(C)S(=O)(=O)Nc1ccc(NS(=O)(=O)N(C)C)c(S(=O)(=O)c2ccccc2)c1,9,16,27*,9,-3
SMILES,TIM10 inh,NALP3 yeast inh,NALP1 inh,tim23-1 inh,tim10-1 inh
S=c1[nH]nc(Cc2ccccc2)n1-c1ccccc1,13,22,0,1,23
CCC(C)c1ccc(OCCn2ccnc2)cc1 (stereo not given),4,1,53*,6,24
S=C(N/N=C/c1ccccc1)N1CCOCC1,-13,25,40,7,10
Cc1ccnc(NC(=O)c2cc([N+](=O)[O-])cc([N+](=O)[O-])c2)c1,26,14,-5,25,13
O=C(/C=C1\C(=O)Nc2ccccc21)/C=C1\C(=O)Nc2ccccc21,.,.,1,.,.
CC(=O)Nc1ccc(-c2nnn(CC(=O)c3ccc(F)cc3)n2)cc1Cl,33,3,.,-11,-34
O=C(Cn1c(=O)oc2ccccc21)NCCc1ccccc1Cl,-13,0,42*,-18,3
COc1ccc(-n2c(C)cc(C(=O)Cn3nc(C(=O)O)c4ccccc4c3=O)c2C)cc1,24,8,29,27,17
CCCN(CC1CC1)C(=S)Nc1ccc(Oc2ccccc2)cc1,27,23,61*,44,17
CCOCc1c(C(=O)Nc2cc(OCC)c(N3CCOCC3)cc2OCC)oc2ccccc12,21,11,36*,5,19
O=C(NCc1cccs1)c1cccn2c(=O)c3sccc3nc12,-12,4,-25,-1,-6
COc1ccccc1N(CC(=O)NC1CCCC1)S(=O)(=O)c1cccc(C(F)(F)F)c1,16,10,.,37,26
CCOC(=O)c1[nH]c2ccc(F)cc2c1NC(=O)C(C)N1CCc2cc(OC)c(OC)cc2C1 (stereo not given),24,-8,31*,13,27
COC(=O)Nc1ccc(S(=O)(=O)N2CCC(C(=O)N3CCCC(C)C3)CC2)cc1 (stereo not given),5,7,38*,8,4
CCOc1ccc(CCNC(=O)C2CCN(c3nnc(-n4cccc4)s3)CC2)cc1,-5,11,42*,-5,-4
O=C(Nc1nncs1)c1cc(-c2ccncc2)nc2ccc(Cl)cc12,-4,14,27*,22,19
COc1c(Cl)cnn(-c2ccc(Cl)c(Cl)c2)c1=O,-2,16,37*,13,0
C1CCC(OCCN2CCN(CCOC3CCCCC3)CC2)CC1,-6,30,39*,-22,-15
Cc1cc(Br)ccc1NC(=O)CN1C(=S)NC(C)(C)CC1C (stereo not given),5,-4,29*,-3,19
O=[N+]([O-])c1cnccc1Nc1ccccc1,-17,7,33*,7,-1
CC(C)c1c(C(=O)N/N=C/C=C/c2ccccc2)nnn1-c1nonc1N,-12,0,0,21,25
Cc1no[n+]([O-])c1COc1cccc(/C=C2\N=C(c3ccccc3)OC2=O)c1,12,8,36,11,30
CCNc1nnc(SCC(=O)NC2CCCCCC2)s1,10,14,.,25,15
CCCc1nnc(NC(=O)c2cc3ccccc3oc2=O)s1,7,4,40*,-1,-11
Cc1ccc(C(OC(=O)c2ccco2)C(=O)NC(C)(C)C)cc1 (stereo not given),-14,31,-15,9,1
Cc1cc(C)c(NS(=O)(=O)c2ccc(NC(=O)/C=C/C(=O)O)cc2)c(C)c1,6,-7,51*,7,9
CCn1c(COc2ccc(Cl)cc2)nnc1SCC(=O)Nc1ccc2c(c1)OCCO2,-20,4,38*,-17,6
O=C(NCC1CCCO1)c1cc2c([nH]c3ccccc32)c(-c2cccc(Cl)c2)n1 (stereo not given),18,5,10,39,27

# High-throughput results from PubChem.
